In this experiment the target is Peroxisome proliferator-activated receptor gamma (Homo sapiens) (UniProt P37231). In words: PPARg partial agonist activation, primary screen, cell-based, luciferase reporter, luminescence (AID 504452).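 Note: Cos-1 cells carrying PPARgamma and a response element luciferase reporter.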 The note with it: at 5 µM, stronger effect = higher value; activation (% of full agonist control): measured here: relative to full agonist control.

The source made the active and inactive calls. Cut-off read from the data, not from the text of the source: active = activation above about 85%; inactive = the rest.

Drawing on PubChem BioAssay AID504452 (The Scripps Research Institute Molecular Screening Center, 2011), this text covers activation (% of full agonist control) and activation (% of partial agonist control) for 25 molecules.

Sequence of Peroxisome proliferator-activated receptor gamma (Homo sapiens) (P37231 whole entry, looked up): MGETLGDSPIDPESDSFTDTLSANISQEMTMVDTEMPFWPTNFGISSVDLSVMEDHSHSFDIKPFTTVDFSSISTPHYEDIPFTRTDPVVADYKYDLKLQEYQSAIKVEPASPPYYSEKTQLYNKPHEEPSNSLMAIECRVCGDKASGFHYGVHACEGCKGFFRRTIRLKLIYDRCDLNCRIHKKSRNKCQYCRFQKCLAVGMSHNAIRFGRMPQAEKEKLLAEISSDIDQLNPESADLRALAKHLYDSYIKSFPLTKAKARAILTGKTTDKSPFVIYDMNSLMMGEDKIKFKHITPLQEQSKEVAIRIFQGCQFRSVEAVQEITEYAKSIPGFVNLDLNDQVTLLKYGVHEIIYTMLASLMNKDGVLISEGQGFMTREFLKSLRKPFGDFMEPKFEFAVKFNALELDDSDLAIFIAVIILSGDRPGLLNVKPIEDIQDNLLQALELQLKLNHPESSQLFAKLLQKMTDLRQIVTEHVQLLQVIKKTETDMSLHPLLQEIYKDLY

With `Cc1cc(C)c2nc(N3C(=O)C(O)=C(C(=O)c4ccco4)C3c3ccco3)sc2c1` (stereo not given), the activation (% of full agonist control) is 32.9% and the activation (% of partial agonist control) is 72.7% (inactive).

As to `CN1CCN(S(=O)(=O)c2ccc(Sc3nc4ccccc4[nH]3)c3nsnc23)CC1`, the activation (% of full agonist control) is 43.8% and the activation (% of partial agonist control) was 96.9% (active).

On to `COc1ccc(CN(Cc2ccccn2)C(=O)CN2C(=O)C(C)Oc3ccccc32)cc1` (stereo not given), for which the activation (% of full agonist control) worked out at 38.6% and the activation (% of partial agonist control) was 85.4% (active).

For `O=c1c2cn(Cc3ccc(F)cc3)c3ccc(F)cc3c-2nn1Cc1ccc(F)cc1`, the activation (% of full agonist control) stood at 48.9% and the activation (% of partial agonist control) is 108% (active).

For `N#Cc1ccc(C(=O)Nc2cc(-c3ccc(F)cc3)nn2-c2ccccc2)cc1`, the activation (% of full agonist control) was 27.4% and the activation (% of partial agonist control) was 60.6% (inactive).

As for `COc1ccc(C2C(C(=O)N3CCC(C(N)=O)CC3)CC(=O)N2c2ccc(OC)cc2)cc1` (stereo not given), the activation (% of full agonist control) was 25.5% and the activation (% of partial agonist control) is 56.5% (inactive).

Turning to `CC(Oc1cccc(Cl)c1)C(=O)Nc1cc(S(=O)(=O)N2CCOCC2)ccc1N1CCCC1` (stereo not given), the activation (% of full agonist control) was 35.3% and the activation (% of partial agonist control) is 78.1% (inactive).

For the molecule `Cc1cc(C(=O)CN2C(=O)C(=O)N(Cc3ccccc3)C2=O)c(C)n1Cc1ccc(F)cc1`, the activation (% of full agonist control) is 38% and the activation (% of partial agonist control) was 84.1% (inactive).

As to `O=C(NC(Cc1ccccc1)C(=O)O)/C(=C/c1ccc(Cl)cc1)NC(=O)c1ccco1` (stereo not given), the activation (% of full agonist control) came out at 24.4% and the activation (% of partial agonist control) is 54% (inactive).

On to `O=[N+]([O-])c1cc(S(=O)(=O)Nc2cccc(C(F)(F)F)c2)ccc1-n1nnc2ccccc21`, for which the activation (% of full agonist control) is 34.2% and the activation (% of partial agonist control) is 75.8% (inactive).

Take `COc1cc2c(C(=O)N3CCN(c4ccccc4F)CC3)cn(C)c(=O)c2cc1OC`: the activation (% of full agonist control) worked out at 24.1% and the activation (% of partial agonist control) was 53.4% (inactive).

`COc1ccc(C)c2sc(N(CCCN(C)C)C(=O)CS(=O)(=O)c3ccc(F)cc3)nc12`: the activation (% of full agonist control) is 31.2% and the activation (% of partial agonist control) was 69.1% (inactive).

On to `CCOc1cccc(/C(O)=C2/C(=O)C(=O)N(Cc3ccco3)C2c2ccncc2)c1` (stereo not given), for which the activation (% of full agonist control) turned out to be 41.1% and the activation (% of partial agonist control) is 91% (active).

Turning to `Nc1ccc(-n2c(N)c(C(=O)NCc3ccc4c(c3)OCO4)c3nc4ccccc4nc32)cc1`, the activation (% of full agonist control) worked out at 26.3% and the activation (% of partial agonist control) was 58.3% (inactive).

As for `CCOc1cccc(/C(O)=C2/C(=O)C(=O)N(CCN3CCOCC3)C2c2ccncc2)c1` (stereo not given), the activation (% of full agonist control) turned out to be 41.3% and the activation (% of partial agonist control) was 91.4% (active).

Regarding `O=C(CCn1c(=O)c2sccc2n(CC(=O)OCc2ccccc2)c1=O)NCc1ccccc1`, the activation (% of full agonist control) was 31.1% and the activation (% of partial agonist control) is 68.8% (inactive).

For `Cc1ccc(C)c(S(=O)(=O)NCC(c2ccco2)N2CCc3ccccc3C2)c1` (stereo not given), the activation (% of full agonist control) is 29% and the activation (% of partial agonist control) was 64.3% (inactive).

As for `CC(Oc1ccc2c(c1)oc(=O)c1ccccc12)C(=O)NC(Cc1c[nH]c2ccc(O)cc12)C(=O)O` (stereo not given), the activation (% of full agonist control) worked out at 49.2% and the activation (% of partial agonist control) was 109% (active).

With `CC1Cc2cc(/C(O)=C3/C(=O)C(=O)N(CCN4CCOCC4)C3c3ccc(N(C)C)cc3)ccc2O1` (stereo not given), the activation (% of full agonist control) was 29.1% and the activation (% of partial agonist control) was 64.3% (inactive).

On to `S=C(NCCc1ccccc1)N1CCn2cccc2C1c1ccncc1` (stereo not given), for which the activation (% of full agonist control) was 44.2% and the activation (% of partial agonist control) is 97.9% (active).

Take `O=C(c1ccc(F)cc1)c1cn(Cc2ccc(F)cc2)c2cc3c(cc2c1=O)OCCO3`: the activation (% of full agonist control) was found to be 37.8% and the activation (% of partial agonist control) is 83.8% (inactive).

In the case of `OCCC1CN(Cc2cccn2-c2cccnc2)CCN1Cc1ccc(F)cc1` (stereo not given), the activation (% of full agonist control) stood at 29.8% and the activation (% of partial agonist control) was 66% (inactive).

Regarding `O=C(Cc1cccc(C(F)(F)F)c1)Nc1cc(S(=O)(=O)N2CCOCC2)ccc1N1CCCC1`, the activation (% of full agonist control) came to 31.4% and the activation (% of partial agonist control) was 69.5% (inactive).

As to `O=C(CN(c1ccc(F)cc1)S(=O)(=O)c1ccccc1)NC1CC2CCC1C2` (stereo not given), the activation (% of full agonist control) is 24.2% and the activation (% of partial agonist control) was 53.5% (inactive).

As for `Cc1ccc2nc(N3C(=O)C(O)=C(C(=O)c4ccc(C)o4)C3c3ccc(O)cc3)sc2c1` (stereo not given), the activation (% of full agonist control) is 37% and the activation (% of partial agonist control) was 81.9% (inactive).
